The values below come from PubChem BioAssay (NCI).

Where “and” joins values, the source holds several entries; their conditions need not be identical. Equal entries are not always repeated. Compounds without any hit were thinned out: in the full panel of roughly 83,000, 20% have a hit.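 How to read the values: 0–100, growth inhibition (40 = 60% inhibited); 0, no net growth; -100 to 0, cell death (-40 = 40% of starting cells died; -100 = all dead).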 A number with no mark means an inactive call. Calls of active or inactive are those of the source.

The first assay deals with NCI-H23 lung. The assay can be described thus: NCI-60 one-dose screen, 48 h (100 = growth as untreated, 0 = no growth, -100 = all killed). The conditions noted are these: 10 µM. As for the experimental part: Growth inhibition of the NCI-H23 human Non-Small Cell Lung tumor cell line is measured as a screen for anti-cancer activity. Cells are grown in 96 well plates and exposed to the test compound for 48 hours. Compounds are tested at a single concentration, which is 10^-5 M for most compounds. The reported endpoint is percent growth (GI% or GIPRCNT), where numbers from 0 - 100% represent growth inhibition, and numbers from -100% - 0 represent cell death. For example, a value of 40 represents 60% growth inhibition. A value of 0 means no net growth occurred over the course of the experiment. A value of -40 indicates 40% of cells at the beginning of the experiment died by the end of the experiment. A value of -100 means all cells are dead at the end of the experiment.
NCI-60 Human Tumor Cell Lines Screen was performed using the standard one-dose NCI protocol, which is described in more detail at https://dtp.cancer.gov/discovery_development/nci-60/default.htm.
Compounds with GIPRCNT values below 10 were considered active. Activity score was based on GIPRCNT using the following formula: […]
Score is 0 for GIPRCNT values of 100 or above, 50 for GIPRCNT values of 0, and 100 for GIPRCNT values of -100.
`O=c1ccn2c(n1)OC1CC2OC1COC(c1ccccc1)(c1ccccc1)c1ccccc1` (stereo not given): the growth was 116%.

The same assay, now with this note: 10 µM unless noted.
In the case of `COc1ccc([N+](=O)[O-])cc1OC`, the growth is 98.5% and 106%. Still for that read-out and setting: the value for `O=P(O)(O)OC1C(OP(=O)(O)O)C(OP(=O)(O)O)C(OP(=O)(O)O)C(OP(=O)(O)O)C1OP(=O)(O)O.[Cu+2]` (stereo not given) was 93.3%. For `NC1=NC(c2ccccc2)N=C(Nc2ccccc2)N1` (stereo not given), the growth was 79.5% and 66.5%. Consider `CCCCOC1NC(=O)NC(=O)C1(F)C(=O)OCC` (stereo not given), for which the growth is 79.6% and 55.9%. The same measure, in the same setting: the value for `CCc1ccc(OC(=O)CCl)cc1` was 96.7%. The same measure, in the same setting: then `CCNC1=CC(=O)c2ncccc2C1=O`, with -49.7% (active). In the case of `CCOC(=O)C1=CC(=O)CC(C)(C)O1`, the growth was 104% and 107%. The same measure, in the same setting: then `Cc1onc(-c2c(F)cccc2Cl)c1-c1ncc(-c2ccc(Cl)cc2)o1`, with 67% and 42.5%; and `COc1ccccc1OCC(O)CO` (stereo not given), with 106% and 103%. On the same count and under the same terms, then `CCCCCCC(C)CC1=C(O)c2ccccc2C(=O)C1=O` (stereo not given), with 42.2%.

Consider `O=C(NC(CSSCC(NC(=O)OCc1ccccc1)C(=O)O)C(=O)O)OCc1ccccc1` (stereo not given), for which the growth is 93.2% and 97.3%. On the same count and under the same terms, the value for `Cc1ccc2cccc([N+](=O)[O-])c2n1` was 108% and 95%; that for `CC(=O)Oc1cc(C)c(OC(C)=O)c(C)c1C` was 97.3%; that for `CSc1nc(N)c(N)c(N)n1` was 97.9%.

As to `COc1cc(NCCCCCNC(C)C)c2ncccc2c1`, the growth was 104% and 90.3%.

As to `CC(=O)Nc1ccc(OC(C)=O)cc1`, the growth was 12% and 103%. Same read-out and setting: the value for `CC1OS(=O)OC1C` (stereo not given) was 101% and 95.8%; that for `O=C1C(=O)c2ccccc2C(O)=C1CC=C(Cl)Cl` was 67.6% and 71.5%. Same read-out and setting: the value for `OC1CCCN(Cc2ccccc2)C1` (stereo not given) was 103%; that for `OC(CC(c1ccccc1)c1cccc2ccccc12)(c1ccccc1)c1ccccc1` (stereo not given) was 76.2% and 71.1%; that for `Cc1cc(O)c(C(C)C)cc1N=O` was 95.4% and 111%. Same read-out and setting: the value for `Cc1cc2nc3ccc(=[N+](C)C)cc-3sc2cc1N` was 21.7%; that for `O=[N+]([O-])c1ccc(N/N=C/C2CCCCCC2)c([N+](=O)[O-])c1` was 99.9%; that for `S=c1ccc2ccccc2[nH]1` was 107% and 101%. As for `CC(=O)c1cccc(OC(=O)c2ccccc2)c1`, the growth was 101%. As to `Cc1ccc([N+](=O)[O-])cc1Br`, the growth is 110%.

As to `Cc1cc(=NO)cc(C)n1O`, the growth was 109%.

Take `CCN(CC)Cc1cc2[nH]c3c4ccc(Cl)cc4ncc3c2cc1OC`: the growth was 68.4%.

Take `CS(=O)(=O)c1nsc(N)n1`: the growth was 94.7%. Take `CS(=O)(=O)OCC1NC(=O)C(COS(C)(=O)=O)NC1=O` (stereo not given): the growth is 84% and 88.5%. Same read-out and setting: the value for `COCCCNC1=C(C#N)C(=O)NC(c2cccs2)S1` (stereo not given) was 104%; that for `O=[N+]([O-])c1cccc(N=Cc2ccccc2)c1` was 111%; that for `O=C1c2ccccc2C(c2ccccc2)C1c1ccccc1` (stereo not given) was 91%.

On to `O=C(NC(=O)c1ccc(F)c(Cl)c1)NC1CC1`, for which the growth is 104% and 98.8%. For the compound `COc1cc2c(cc1O)C(=O)CCCC2`, the growth is 91.8%. Take `O=c1[nH]c(=S)[nH]n1C(=S)n1[nH]c(=S)[nH]c1=O`: the growth is 110%. Take `O=C1C=CC(n2cc(F)c(=O)[nH]c2=O)O1` (stereo not given): the growth was 65.2%. `CC(=O)Oc1ccc(C2(c3ccc(OC(C)=O)cc3)C(=O)Nc3ccccc32)cc1`: the growth is 41.5% and 54.4%.

Still in this assay, the particulars now being: 100 µM.
With `O=c1ccn2c(n1)OC1CC2OC1COC(c1ccccc1)(c1ccccc1)c1ccccc1` (stereo not given), the growth was 99.6%.
